Measured values published in PubChem BioAssay.
Several values for one entry are separate records, joined by “and”; a condition that tells them apart may be missing. Equal entries are not always repeated. Results filed as inconclusive are left out. Activity calls are given as the source filed them.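 Rule for the calls, unless noted: active = response below a set limit, under 55% cells CD8-positive and vesicle-bound, and CD8 cells' 90th-percentile brightness under 279; inactive = the rest.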

Key:
[1] = yeast TOR pathway RPL19A-GFP modulators, primary screen, cell-based, S. cerevisiae, multiplex flow cytometry (AID 1862; in the data active = percent of DMSO control GFP below about 86%;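 note: lower values mimic rapamycin by blocking the RPL19A rise seen in DMSO cells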); conditions: S. cerevisiae RPL19A-GFP strain, flow cytometry fluorescence, 3 h; at 10 µM; stronger effect = lower value
[2] = modulators of MEP2-GFP levels in yeast, primary screen, S. cerevisiae, multiplex flow cytometry (AID 1867;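 active = GFP response, as percent of the DMSO control, above the screen-wide mean plus 3 SD, about 139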;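 note: median GFP channel fluorescence of barcode-gated MEP2-GFP cells measured by flow cytometry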); conditions: S. cerevisiae MEP2-GFP strain, 3 h, at 10 µM, stronger effect = higher value, 100% means same as DMSO wells
[3] = modulators of CIT2-GFP expression in yeast, primary screen, S. cerevisiae, GFP fusion, multiplex flow cytometry (AID 1870;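 active = percent response above a set limit, the screen-wide mean plus 3 SD, cut at about 130% in these data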;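 note: barcoded CIT2-GFP strain pooled with four other GFP strains with rapamycin as positive control; median GFP fluorescence per well over plate mean of DMSO wells so 100% = DMSO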); conditions: 3 h, at 10 µM, stronger effect = higher value
[4] = modulators of LAP4-GFP expression in yeast, primary screen, S. cerevisiae, multiplex flow cytometry (AID 1873;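 active = GFP signal, as percent of the solvent control, above the screen mean plus 3 SD, about 149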); conditions: 3 h, at 10 µM, stronger effect = higher value
[5] = modulators of AGP1-GFP expression in yeast TOR pathway, primary screen, cell-based, multiplex flow cytometry, S. cerevisiae (AID 1887;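 active = GFP signal above the screen-wide mean plus 3 SD, that is over about 124.5% of the solvent control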;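 note: AGP1-GFP fusion strain of S. cerevisiae within a five-strain barcoded multiplex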); conditions: 3 h, at 10 µM, stronger effect = higher value
[6] = inhibitors of CD8+ T cell-vesicle binding, pilot screen, LFA-1/ICAM-1 modulator project, MLPCN validation set, flow cytometry (AID 2523); conditions: 2C mouse CD8+ T cells, at 7 µM, stronger effect = lower value; double positive events: measured here: CD8+/vesicle+ event percentage;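 for vesicle binding response: mean PE anti-B7-1 fluorescence of CD8+ cells relative to row control; 100% = QL9-loaded vesicles with DMSO vehicle in the same plate row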
[7] = target: Integrin beta-1 (Homo sapiens) + Integrin alpha-4 (Homo sapiens) (UniProt P13612+P05556); test: inhibition of HUTS-21 binding to VLA-4, pilot screen, VLA-4 allosteric modulator project, U937 cells, HUTS-21 mAb, flow cytometry, validation set (AID 2674;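 active = inhibition above 50%, about 3 SD of the validation set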;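 note: antibody binding induced by the VLA-4 ligand LDV present at three times its Kd; 0% = LDV ligand with antibody and no compound and 100% = antibody without LDV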); conditions: HUTS-21 LIBS mAb binding, at 6.7 µM, stronger effect = higher value, binding induced by LDV ligand
[8] = superoxide lowering in aged yeast cells, pilot screen, validation compound set (AID 2706;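 active = superoxide response below 65% of plate, a cut near 3 SD across the whole screen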;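 note: yeast exposed to compound for one week at 30 degrees C before staining; 100% = mean of all compound wells on the same plate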); conditions: S. cerevisiae aging, superoxide DHE fluorescence; at 10 µM; stronger effect = lower value
[9] = target: Beta-adrenergic receptor kinase 1 (Homo sapiens) (UniProt P25098); test: GRK2 binders displacing RNA aptamer, biochemical, validation, human GRK2, bead flow cytometry (AID 488806;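 active = aptamer binding inhibition above 30%, about 3 SD of noise from non-fluorescent compounds; inactive = inhibition at or below 30%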); conditions: bead-bound GRK2, FAM-aptamer displacement, at 10 µM, stronger effect = higher value
[10] = target: Beta-2 adrenergic receptor (Homo sapiens) (UniProt P07550); test: beta2AR agonists driving receptor internalization, pilot screen, cell-based, FAP fluorogen, flow cytometry, validation set (AID 504459;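 active = percent response above 42, roughly 3 SD of non-fluorescent test compounds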;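 note: agonist-driven loss of surface beta2AR via internalization measured by FAP dye flow cytometry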); conditions: Am2.2-beta2AR cells, FAP surface receptor flow cytometry; at 10 µM; stronger effect = higher value
[11] = target: AP-2 complex subunit beta (Homo sapiens) (UniProt P63010); test: inhibitors of arrestin peptide binding to AP2, pilot screen, biochemical, validation set, GST-AP2 beads, flow cytometry (AID 504541;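 active = inhibition above 54%, about 3 SD of non-fluorescent compounds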;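 note: AP2 carries R879A mutation and is captured from E. coli lysate; bead-bound FITC arrestin peptide fluorescence measuring arrestin peptide binding to AP2; 0% = DMSO wells and 100% = excess unlabeled arrestin peptide control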); conditions: FITC arrestin peptide, at 10 µM, stronger effect = higher value, AP2 beta2 appendage fragment, R879A mutant
[12] = yeast V-ATPase proton transport modulators, S. cerevisiae, pHLuorin, HTS validation (AID 504600; in the data active = response above about 15%;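 note: plate controls were DMSO for no effect and reference compound for full effect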); conditions: S. cerevisiae pHLuorin cytosolic pH, at 10 µM, stronger effect = higher value
[13] = test system: anti-desmoglein-3 scFv antibody binding to human DSG3; test: inhibitors of anti-DSG3 scFv binding to DSG3, pilot screen, biochemical, validation compound set, bead-based, flow cytometry (AID 588368;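 active = binding below the plate cutoff, the plate median minus 3 SD, with a reading above zero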;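 note: signal is the median channel fluorescence of bead-bound GFP antibody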); conditions: Protein G beads, DSG3-Fc, scFv-GFP binding, at 10 µM, stronger effect = lower value
[14] = inhibitors of fungal efflux pumps CDR1, CDR2, MDR1, pilot screen, validation compound set, multiplex, phenotypic (AID 588506;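 active = efflux inhibition above 0.42, the validation set average plus 4 SD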;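 note: Nile Red retained in cells so higher fluorescence means more efflux inhibition; 0 = negative control wells and 1 = enniatin B 25 µM full block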); conditions: S. cerevisiae pump-expressing triplex, Nile Red efflux flow cytometry; at 10 µM; stronger effect = higher value; the pumps come from Candida albicans
[15] = target: ATP-binding cassette sub-family B member 6 (Homo sapiens) (UniProt Q9NP58); test: ABCB6 transporter inhibitors, pilot screen, K562-ABCB6 cells, flow cytometry, validation set (AID 588550;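 active = inhibition above the screen-wide mean plus 3 SD, about 51%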;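 note: 0% = DMSO wells and 100% = benzethonium chloride 70 µM positive control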); conditions: K562-ABCB6 porphyrin accumulation, 1 h, at 10 µM, stronger effect = higher value
[16] = promoters of myeloid differentiation in arrested cells, primary screen, cell-based, GFP/MAC1 double positive, flow cytometry, validation set (AID 588685;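 active = differentiation response of at least 50%, scaled between solvent and reference control, from cells with both markers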;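 note: compound exposure lasts four days before antibody staining and flow analysis; 0% = DMSO wells and 100% = 5 µM fulvestrant positive control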); conditions: ER-HoxA9 marrow cells, stronger effect = higher value, normalized: vehicle 0, fulvestrant 100

Chain of Beta-adrenergic receptor kinase 1 (Homo sapiens) (P25098 whole entry, looked up): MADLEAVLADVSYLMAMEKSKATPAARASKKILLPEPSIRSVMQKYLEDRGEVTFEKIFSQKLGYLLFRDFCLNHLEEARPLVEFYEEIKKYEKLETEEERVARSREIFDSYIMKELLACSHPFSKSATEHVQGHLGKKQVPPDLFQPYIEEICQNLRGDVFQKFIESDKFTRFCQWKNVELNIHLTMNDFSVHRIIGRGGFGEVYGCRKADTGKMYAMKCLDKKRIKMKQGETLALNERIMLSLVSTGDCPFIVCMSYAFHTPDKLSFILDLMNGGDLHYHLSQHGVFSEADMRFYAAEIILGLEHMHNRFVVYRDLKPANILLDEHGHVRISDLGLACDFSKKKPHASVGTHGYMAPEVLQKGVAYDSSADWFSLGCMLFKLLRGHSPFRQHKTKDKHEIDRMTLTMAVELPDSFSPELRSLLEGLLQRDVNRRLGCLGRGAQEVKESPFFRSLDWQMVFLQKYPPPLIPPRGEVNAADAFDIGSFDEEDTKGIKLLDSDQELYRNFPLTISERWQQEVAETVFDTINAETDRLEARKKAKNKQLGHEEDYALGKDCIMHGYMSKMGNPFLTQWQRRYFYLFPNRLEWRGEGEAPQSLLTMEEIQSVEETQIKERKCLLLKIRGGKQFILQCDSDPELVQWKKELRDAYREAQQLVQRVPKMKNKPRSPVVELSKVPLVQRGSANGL
Chain of ATP-binding cassette sub-family B member 6 (Homo sapiens) (Q9NP58 whole entry, looked up): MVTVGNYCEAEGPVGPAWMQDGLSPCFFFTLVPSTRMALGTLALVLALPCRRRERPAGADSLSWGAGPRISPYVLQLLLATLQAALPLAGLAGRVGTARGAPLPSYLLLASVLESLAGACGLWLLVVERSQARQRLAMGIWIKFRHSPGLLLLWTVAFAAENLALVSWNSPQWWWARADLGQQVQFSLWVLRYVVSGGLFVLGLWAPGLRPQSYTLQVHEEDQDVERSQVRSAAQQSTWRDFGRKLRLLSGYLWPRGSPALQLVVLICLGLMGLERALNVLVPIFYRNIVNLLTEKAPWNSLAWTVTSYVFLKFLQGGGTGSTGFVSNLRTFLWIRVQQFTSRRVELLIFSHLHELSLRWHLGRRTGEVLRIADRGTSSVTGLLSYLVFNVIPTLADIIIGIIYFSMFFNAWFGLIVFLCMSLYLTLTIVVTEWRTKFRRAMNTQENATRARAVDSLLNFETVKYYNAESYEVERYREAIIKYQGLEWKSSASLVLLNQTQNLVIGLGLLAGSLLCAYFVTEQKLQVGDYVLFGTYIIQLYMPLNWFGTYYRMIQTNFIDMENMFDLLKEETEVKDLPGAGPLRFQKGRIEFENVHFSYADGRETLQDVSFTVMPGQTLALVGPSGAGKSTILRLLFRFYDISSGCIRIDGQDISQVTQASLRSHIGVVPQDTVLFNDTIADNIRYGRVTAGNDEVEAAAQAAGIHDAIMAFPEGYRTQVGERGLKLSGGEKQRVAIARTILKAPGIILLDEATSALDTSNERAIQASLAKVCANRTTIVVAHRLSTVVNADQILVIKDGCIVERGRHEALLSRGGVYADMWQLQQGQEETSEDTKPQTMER
Chain of Integrin beta-1 (Homo sapiens) + Integrin alpha-4 (Homo sapiens) (P05556 whole entry, looked up): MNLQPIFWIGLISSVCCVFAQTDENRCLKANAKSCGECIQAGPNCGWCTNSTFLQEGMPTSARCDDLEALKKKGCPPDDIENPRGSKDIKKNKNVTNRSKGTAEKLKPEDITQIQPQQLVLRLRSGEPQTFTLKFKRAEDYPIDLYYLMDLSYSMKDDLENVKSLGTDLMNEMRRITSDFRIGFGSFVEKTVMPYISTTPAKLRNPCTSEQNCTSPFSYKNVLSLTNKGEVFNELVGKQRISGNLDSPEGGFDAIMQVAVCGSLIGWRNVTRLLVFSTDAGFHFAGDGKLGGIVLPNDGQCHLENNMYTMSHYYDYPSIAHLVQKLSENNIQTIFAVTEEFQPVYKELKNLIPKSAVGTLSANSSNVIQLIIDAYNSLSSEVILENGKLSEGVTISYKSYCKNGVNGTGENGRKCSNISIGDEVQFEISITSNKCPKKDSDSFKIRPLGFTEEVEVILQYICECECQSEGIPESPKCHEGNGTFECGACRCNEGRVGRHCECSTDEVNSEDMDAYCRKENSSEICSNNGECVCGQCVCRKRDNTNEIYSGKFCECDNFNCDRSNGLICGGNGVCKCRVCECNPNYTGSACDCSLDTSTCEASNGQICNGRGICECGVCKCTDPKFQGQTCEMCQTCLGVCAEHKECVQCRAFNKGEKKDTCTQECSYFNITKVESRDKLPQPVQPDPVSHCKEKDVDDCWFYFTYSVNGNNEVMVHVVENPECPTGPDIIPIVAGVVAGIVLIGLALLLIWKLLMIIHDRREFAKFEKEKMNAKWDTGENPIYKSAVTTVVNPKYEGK
Chain of Integrin beta-1 (Homo sapiens) + Integrin alpha-4 (Homo sapiens) (P13612 whole entry, looked up): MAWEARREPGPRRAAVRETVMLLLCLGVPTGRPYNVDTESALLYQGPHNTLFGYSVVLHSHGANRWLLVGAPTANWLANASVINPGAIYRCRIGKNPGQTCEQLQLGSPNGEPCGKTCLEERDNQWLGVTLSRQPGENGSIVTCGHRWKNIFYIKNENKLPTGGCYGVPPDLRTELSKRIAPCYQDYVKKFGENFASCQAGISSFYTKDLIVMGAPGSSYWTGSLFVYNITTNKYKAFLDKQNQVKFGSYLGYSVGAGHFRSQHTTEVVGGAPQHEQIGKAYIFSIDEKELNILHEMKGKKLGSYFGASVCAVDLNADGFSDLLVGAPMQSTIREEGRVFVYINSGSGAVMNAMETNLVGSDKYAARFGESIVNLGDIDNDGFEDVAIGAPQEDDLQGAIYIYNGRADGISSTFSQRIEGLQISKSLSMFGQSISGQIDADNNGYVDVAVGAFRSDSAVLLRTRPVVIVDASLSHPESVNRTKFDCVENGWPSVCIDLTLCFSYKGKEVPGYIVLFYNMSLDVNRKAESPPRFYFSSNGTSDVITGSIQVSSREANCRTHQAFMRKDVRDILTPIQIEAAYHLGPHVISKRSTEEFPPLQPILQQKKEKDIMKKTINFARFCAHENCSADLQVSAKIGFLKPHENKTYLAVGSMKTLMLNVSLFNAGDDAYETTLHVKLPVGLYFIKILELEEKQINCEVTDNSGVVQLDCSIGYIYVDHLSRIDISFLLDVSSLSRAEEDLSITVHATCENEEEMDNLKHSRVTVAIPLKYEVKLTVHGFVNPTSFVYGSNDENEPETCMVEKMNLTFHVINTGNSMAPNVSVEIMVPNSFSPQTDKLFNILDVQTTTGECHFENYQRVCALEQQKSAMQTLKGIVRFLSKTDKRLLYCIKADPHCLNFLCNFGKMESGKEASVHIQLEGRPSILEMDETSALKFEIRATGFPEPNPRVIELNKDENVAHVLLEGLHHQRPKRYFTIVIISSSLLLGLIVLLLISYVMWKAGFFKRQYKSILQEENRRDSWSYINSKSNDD
Chain of Beta-2 adrenergic receptor (Homo sapiens) (P07550 whole entry, looked up): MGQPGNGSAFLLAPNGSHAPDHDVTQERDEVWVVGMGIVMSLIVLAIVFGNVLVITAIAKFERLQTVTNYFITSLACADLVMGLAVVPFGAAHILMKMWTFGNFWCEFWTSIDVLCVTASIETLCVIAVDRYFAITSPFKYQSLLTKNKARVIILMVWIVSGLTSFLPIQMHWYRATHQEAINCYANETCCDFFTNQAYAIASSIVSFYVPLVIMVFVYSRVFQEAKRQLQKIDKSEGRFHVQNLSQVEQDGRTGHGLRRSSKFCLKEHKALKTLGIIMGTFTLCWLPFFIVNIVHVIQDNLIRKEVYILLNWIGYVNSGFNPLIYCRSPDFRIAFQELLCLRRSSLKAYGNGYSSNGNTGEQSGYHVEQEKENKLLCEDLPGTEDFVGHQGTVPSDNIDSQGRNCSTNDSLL
Chain of AP-2 complex subunit beta (Homo sapiens) (P63010 whole entry, looked up, the tested form may be a part, one chain of several): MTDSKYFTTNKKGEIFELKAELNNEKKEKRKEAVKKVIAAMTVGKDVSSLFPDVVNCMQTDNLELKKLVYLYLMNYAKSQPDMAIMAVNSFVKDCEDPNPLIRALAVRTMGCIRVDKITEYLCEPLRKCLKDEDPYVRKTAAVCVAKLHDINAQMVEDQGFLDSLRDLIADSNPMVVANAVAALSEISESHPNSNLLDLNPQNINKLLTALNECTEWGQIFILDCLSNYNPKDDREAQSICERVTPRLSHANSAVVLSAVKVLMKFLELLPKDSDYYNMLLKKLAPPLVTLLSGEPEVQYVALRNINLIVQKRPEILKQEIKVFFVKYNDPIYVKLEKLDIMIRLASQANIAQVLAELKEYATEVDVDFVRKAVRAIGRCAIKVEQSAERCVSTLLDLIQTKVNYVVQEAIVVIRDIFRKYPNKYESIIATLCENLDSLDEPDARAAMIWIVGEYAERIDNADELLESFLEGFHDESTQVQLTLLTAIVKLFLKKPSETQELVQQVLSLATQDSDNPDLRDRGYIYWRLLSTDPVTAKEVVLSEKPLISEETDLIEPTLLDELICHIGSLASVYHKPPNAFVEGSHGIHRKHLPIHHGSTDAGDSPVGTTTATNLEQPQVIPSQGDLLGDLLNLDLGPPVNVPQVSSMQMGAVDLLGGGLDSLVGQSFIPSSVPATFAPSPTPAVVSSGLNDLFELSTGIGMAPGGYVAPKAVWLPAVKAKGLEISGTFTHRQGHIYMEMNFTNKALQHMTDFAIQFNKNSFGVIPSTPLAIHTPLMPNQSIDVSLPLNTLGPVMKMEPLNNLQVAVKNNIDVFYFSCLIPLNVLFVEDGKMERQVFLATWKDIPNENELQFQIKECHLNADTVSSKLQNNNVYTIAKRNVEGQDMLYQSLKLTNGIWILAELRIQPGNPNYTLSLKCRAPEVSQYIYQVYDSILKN

CC(=O)OCC[N+](C)(C)C
inactive: percent of DMSO control GFP [1] 95.9% | GFP response vs DMSO [2] 116% | percent response of DMSO control [3] 101% | GFP response vs DMSO [4] 83.6% | GFP response, % of DMSO [5] 105% | vesicle binding response [6] 178% and 161% | inhibition [7] -20.7% and 1.44% | superoxide response (% of plate) [8] 90.4% and 67.4% | aptamer binding inhibition [9] 4% and 1% | response [10] -3.17% and -8.19% | inhibition [11] -8.61% and -2% | response [12] 2.52% and -3.48% | binding (% of control) [13] 102% and 106% | efflux inhibition (fraction of control) [14] 0.09 and 0 | inhibition [15] 6% and 10% | differentiation response [16] 2.46% and -2.03%
61.2% and 60.9%: double positive events [6]

COc1ccc(N2C(=O)[C@@H]3[C@H](C2=O)[C@H]2c4ccccc4C=CN2[C@@H]3C(C)=O)cc1
inactive: percent of DMSO control GFP [1] 101% | GFP response vs DMSO [2] 104% | percent response of DMSO control [3] 96.5% | GFP response vs DMSO [4] 112% | GFP response, % of DMSO [5] 96.8% | vesicle binding response [6] 176% | inhibition [7] -27.9% | superoxide response (% of plate) [8] 98.7% | aptamer binding inhibition [9] 2% | response [10] -19.3% | inhibition [11] -12.3% | response [12] -3.65% | binding (% of control) [13] 107% | efflux inhibition (fraction of control) [14] -0.26 | inhibition [15] -6% | differentiation response [16] -3.11%
64.6%: double positive events [6]

CCc1cc(-c2[nH]ncc2-c2ccc3c(c2)OCO3)c(O)cc1O
inactive: percent of DMSO control GFP [1] 99.8% | GFP response vs DMSO [2] 102% | percent response of DMSO control [3] 105% | GFP response vs DMSO [4] 95.1% | GFP response, % of DMSO [5] 99.5% | vesicle binding response [6] 13.8% | inhibition [7] 9.71% | superoxide response (% of plate) [8] 92.1% | aptamer binding inhibition [9] 3% | response [10] 4.41% | inhibition [11] -19.7% | response [12] 0.5% | binding (% of control) [13] 107% | efflux inhibition (fraction of control) [14] -0.34 | inhibition [15] 4% | differentiation response [16] -3.4%
58.3%: double positive events [6]

O=C(CC1SC(=O)NC1=O)Nc1ccc(Cl)cc1 (stereo unspecified)
inactive: percent of DMSO control GFP [1] 101% | GFP response vs DMSO [2] 104% | percent response of DMSO control [3] 108% | GFP response vs DMSO [4] 98% | GFP response, % of DMSO [5] 108% | vesicle binding response [6] 193% | inhibition [7] 6.95% | superoxide response (% of plate) [8] 116% | aptamer binding inhibition [9] -1% | response [10] 2.95% | inhibition [11] 1.72% | response [12] 1.59% | binding (% of control) [13] 100% | efflux inhibition (fraction of control) [14] -0.205 | inhibition [15] -3% | differentiation response [16] -16.3%
65.3%: double positive events [6]

CC1(C)CC(NCc2ccccc2)CCO1 (stereo unspecified)
inactive: percent of DMSO control GFP [1] 103% | GFP response vs DMSO [2] 97.6% | percent response of DMSO control [3] 96.4% | GFP response vs DMSO [4] 101% | GFP response, % of DMSO [5] 114% | vesicle binding response [6] 226% | inhibition [7] 13.4% | superoxide response (% of plate) [8] 94.9% | aptamer binding inhibition [9] 0% | response [10] -7.51% | response [12] 5.23% | binding (% of control) [13] 101% | efflux inhibition (fraction of control) [14] 0.04 | inhibition [15] 4% | differentiation response [16] -7.94%
60.6%: double positive events [6]
active: inhibition [11] 60.9%

CC1CCN(C(=O)Oc2ccccc2)CC1
inactive: percent of DMSO control GFP [1] 105% | GFP response vs DMSO [2] 111% | percent response of DMSO control [3] 103% | GFP response vs DMSO [4] 102% | GFP response, % of DMSO [5] 107% | vesicle binding response [6] 143% | inhibition [7] 2.93% | superoxide response (% of plate) [8] 111% | aptamer binding inhibition [9] 0% | response [10] 0.66% | inhibition [11] -6.8% | response [12] 0.42% | binding (% of control) [13] 101% | efflux inhibition (fraction of control) [14] 0.045 | inhibition [15] 5% | differentiation response [16] -6.03%
57.9%: double positive events [6]

CC(/C=C1\SC(=O)N(CCCC(=O)O)C1=O)=C\c1ccccc1
inactive: percent of DMSO control GFP [1] 105% | GFP response vs DMSO [2] 103% | percent response of DMSO control [3] 99% | GFP response vs DMSO [4] 124% | GFP response, % of DMSO [5] 99.3% | vesicle binding response [6] 161% | inhibition [7] 12.5% | superoxide response (% of plate) [8] 112% | aptamer binding inhibition [9] 2% | response [10] -6.06% | inhibition [11] 37.2% | response [12] -1.36% | binding (% of control) [13] 101% | efflux inhibition (fraction of control) [14] 0 | inhibition [15] 0% | differentiation response [16] 12.8%
59.5%: double positive events [6]

CC(C)CN(C)Cc1c(C(=O)N2CCc3ccccc3C2)nc2ccc(Cl)cn12
inactive: percent of DMSO control GFP [1] 105% | GFP response vs DMSO [2] 103% | percent response of DMSO control [3] 107% | GFP response vs DMSO [4] 98% | GFP response, % of DMSO [5] 105% | vesicle binding response [6] 147% | inhibition [7] 8.29% | superoxide response (% of plate) [8] 99.2% | aptamer binding inhibition [9] 0% | response [10] -16.8% | inhibition [11] 20.6% | response [12] -4% | binding (% of control) [13] 104% | efflux inhibition (fraction of control) [14] 0.22 | inhibition [15] 11% | differentiation response [16] -13.3%
62.4%: double positive events [6]
